Whole data set: some 4,500 sequences, median “median log2 fold change of GCK-ALFA target abundance (FLAG IP / Myc IP barcode read proportion)” near 0.078, cut for the lowest 2% near -0.6. The full list was thinned out, with the lowest values kept by preference.
B1: GBRAP_14_3817 (protein)
chain: MEELKKKIKEILDDLYEELVEDIGLDEEKVKKLIDKALEEIFKALDDPEGSEEKIKEIMEKLKKEIEKLAAELGADEAAAARALVTDAEYEIDEAIEEAK
B2: GBRAP_160_4228 (protein)
chain: METVEKIVEIFRETFLEALELIEGESEEERRVILDVAVGEIILEVEEIEEATDEMVEIVDERAEKLAERLLAARDASREERRALVEEEAKKLREELEKLA
B3: GBRAP_52_6106 (protein)
chain: ARARVRALVEEALALVRAGREEEARALLEAFARTANEEELELFAEALAELAREAAPEDLDAVWRLAEMAAEALEAAGWPDVLVDDLLARVAAALYERELK
B4: GBRAP_160_4092 (protein)
chain: SEEIEKLIEEIDELRDETKEMIKGESREERATIIRGFGGEVIMLLFESGIVSEEVEDLADELFDELVATVEANPELTEEEIFALIDETVDEIKEAIKEDH
B5: GBRAP_80_6797 (protein)
chain: AAAALAAALAALAEVDAELAARVAAIVATARALGVSDADLADFVAAVLELAKADKEEAAALVDETEALLAEEAARGDTANATAVIRVHAGDALLAVEELE
B6: GBRAP_160_3998 (protein)
chain: SEKLAALKAEIAAILAETLELARGEDAAERLAVVRVMGGQILLTLEESGIVSDEALAAVDAILDATAAEVAANPDLTDAELAALLDATLARINAVLEEHS
B7: GBRAP_11_2747 (protein)
chain: KKEKLKEIAKAAEKLAKLLEELIKEGVDNEELLKEAEKALKELKKLVEEYGDESLKKLVEIIEEEFKKAKEDPENALKYLQNALAAARVLAGQVLLDIEE
B8: GBRAP_184_5076 (protein)
chain: AVLEETLRVEDLEEARARLAALRERVADFRGTLVVLVEMPEFERETARAVLEGLAAMKAAGYVTDVTVGFDAPLTEEQVDFVVDTADALGVKVTLALPEE
B9: GBRAP_35_5513 (protein)
chain: SSIDTETEMLVSTLEDATLAVEDLDPETLKKIVESLAELAREFILQNKNDLEALKRVKEELEKLAEALRKRGLDDPLIKEALEKVEEVIKLAEEEIKKIE
B10: GBRAP_160_4713 (protein)
chain: SETAEERKKYVDEEFERAKKLIEGETIEQRAIIVEGTVGEIIMEFVEDEKATDELIDEVIEIGDELVKTILENPNLTLEEIKELIDEAREKMKEAIDKHL
B11: GBRAP_78_6743 (protein)
chain: KAEEVIDETIETLNEALKALSSKPIEEVGDAMLHLLDASEALIEAEEEGFPLEYIEEAARHLAAAIAEIEAKGIELPAEIMAALKASLEALKALAAEKKA
B12: GBRAP_128_3161 (protein)
chain: AVEEAKKKTKELMEKIKNSSLEEVEKLAKELVEMMKTASDEEVEAMAEVILEELPKLSAEKLEILADVLEEKMPELSPFGQNQAADVLVEALNEAEELEE
B13: GBRAP_78_6611 (protein)
chain: ETKEKILKLLEEAEELAREVRKLAPEVAEQAAELEVLLGTAIYMVDTGSESKEEILETLEEAEKAAKELKKLVEGLAEEVQKLVKEALEKIKEAIKLLKE
B14: GBRAP_160_4329 (protein)
chain: SEEFEKLIEFIDEEFEETKELIKGLSLEQVKVLIEGTFGEIIMEMSENESISDELVDFVVAERDALLATLDANPDLSEEEIKALIDEARERIKEALKKEA
B15: GBRAP_125_3108 (protein)
chain: SEEEILEALKRLAKALGFSEEEAEEAAELARKFSVKQTLYALFLAEGEEELADLVEKLTEEQAKRALLKLAKWLEENPNATKEEVLEQAKKILEEELAKQ
B16: GBRAP_125_3105 (protein)
chain: MEEEILEALKLLAKALGFDDEDAEEAARLAREFSVKMTLYALLKAEGEEELADLVEKLTEEQAKKVLLKVAEWLKKNPNATKEEVLKKLKEVILEELEKA
B17: GBRAP_9_7175 (protein)
chain: LKEAAKKAIEGLKEAKEFALEVVPEEKKEEINAAFDELIETVKKMQADDSVTKEEFRETLEKGFDKIIELAKKNLDPEIAAIVETELLTIKAEVDELLDE
B18: GBRAP_160_3978 (protein)
chain: SEEIEKLKKEIKELAEEAKELIEGESYEERLTIVRVMFGEILMLLMSNENVSDETEEEVAKVGDETIAYLEANPDLTEEEIKELIKEAEKKIFEILEKNE
B19: GBRAP_160_4224 (protein)
chain: METVEKLVKIFRENFEEALELIEGESLEEQKVILDVAAGEVILEAEEIEEATEEMVEIVDKKAEEAREELLEAREASKEEKRKLIEEHAEKLRKELEKVA
B20: GBRAP_74_6499 (protein)
chain: SAATEAAAEEFAALLRAGASYEELMAHLAKMNVEALNAAVIKATEVARANADELTEEQIDALAELADRVFAESEDPEAIKAAGELVKILYERELRLEAER
B21: GBRAP_74_6501 (protein)
chain: AAADEAAAEEFAELLRRGASYEELMAHIAEMNVAALDLAVIKATEEARENAEKLTEEQIDALAELADRVFAESENPEAIAAAGELVKILYETEERRRAEE
B22: GBRAP_26_5460 (protein)
chain: MEEAERAAEAEVRAIAARLPDPRVAAAVVAEFSTELLEAEEAIENGEDPKEAFRKAREEFLAEARELMEEAGLSPEEIAAFEAELSAVFDKLEAEVLAEL
B23: GBRAP_52_6294 (protein)
chain: SMEEVEKKAKEIVELVKEGKLEEAIELAKKFVEENSLEEALELGKLLIEKIEELTPEEAELMLEVIEALAEEIEKEFGAEEEADILEAEAAAAAYKVLQK
B24: GBRAP_160_4717 (protein)
chain: SETAEKLKEYVDEEFDEAEELMKGESIEQRAIILEGTVGEIIMELFENPDASDELIDEVLKIGDEAVATLKANPDLSDEEIEELLDEARDKMKEAIDKHL
B25: GBRAP_137_3636 (protein)
chain: PNVTITTKTEDDLVEINIEFDDPELAEEVAELIEDVAHKHGALALSIEINEDGTLDATIWVPKEKAQALLDALIKALKEKFNATVTVIDEDTGEVKTIKA
B26: GBRAP_137_3622 (protein)
chain: KKVTITFYEEDGVAIAEITADTSVDKEKVLALVEEVAEEHGVQLVEALVEPDEPLVLYLVGTPEQVIAAVKDLIERLKSELGIEVVLESEGAEELVEEVK
B27: GBRAP_137_3623 (protein)
chain: KKVKITFYEEDGVAIAEITADTSVDKEKVLEIVEEVAEKHGVKLVVALTEPDEPAVFYLVGTPEQVIAAVKELIKRLKEELGIEVELSSEGAEELVEEVK
B28: GBRAP_160_4497 (protein)
chain: SERKERAKERARELVEEAAEAIREEEGEGKEQIARAYAGDIALELLELGVVSEEQEEEVLRLAEEGFRRMVEASEKGEEELERAAEELKRRLEELIEEFA
B29: GBRAP_160_4123 (protein)
chain: KEKKRKTLLDSAKDVEETLKIIEDLSPEEAGTLAIVTLGQILLDNDELDDEFPEIEKLADEAIEKLRETAKTDPEKLKELSKELLEEIRELLLKKAEELK

Target: GABARAP, O95166
Sequence (O95166 whole entry, the tested form may be a part): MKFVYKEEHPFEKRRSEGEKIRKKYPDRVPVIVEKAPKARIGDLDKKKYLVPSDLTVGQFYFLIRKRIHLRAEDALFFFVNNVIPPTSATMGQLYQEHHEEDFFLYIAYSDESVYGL
Assay: median log2 fold change of GCK-ALFA target abundance (FLAG IP / Myc IP barcode read proportion) (log2 ratio); each designed protein is fused to an ALFA-tag nanobody in HEK293 cells to bring the named protein to FLAG-tagged glucokinase (GCK); Myc marks an untargeted standard; higher = target protein stabilised (more abundant)
Details: target protein: 3xFLAG-MCP-GCK-ALFA reporter; HEK293 landing pad (RPLP)
Procedure, shortened: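 An ALFA-nanobody-fused binder library was recombined into HEK293 landing-pad cells and induced with 2 μg mL^−1 doxycycline. Cells were transfected with a plasmid expressing a FLAG-tagged target and a Myc-tagged standard. After 48 h, lysates underwent anti-FLAG and anti-Myc immunoprecipitation, and circular RNA barcodes were reverse transcribed, amplified and sequenced. Target abundance is the per-binder median log2 ratio of FLAG to Myc barcode read proportions. Barcodes needed ≥10^−7 proportion in both replicates, binders ≥3 barcodes per replicate, and a 10^−6 pseudocount was added; the two replicates were pooled.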

Binder | median log2 fold change
B1 | -0.057
B2 | -0.393
B3 | -0.266
B4 | -0.649
B5 | -0.147
B6 | -0.533
B7 | -0.119
B8 | 0.0481
B9 | 0.222
B10 | -0.628
B11 | -0.0804
B12 | 0.0696
B13 | 0.172
B14 | -0.22
B15 | -0.437
B16 | -0.694
B17 | 0.286
B18 | 0.206
B19 | -0.617
B20 | -0.772
B21 | 0.0485
B22 | 0.197
B23 | 0.0653
B24 | -0.000956
B25 | -0.117
B26 | -0.288
B27 | -0.628
B28 | 0.292
B29 | 0.128

— the supplement of paper PMC12632987
